The record followed here is PubChem BioAssay AID1508649 (National Center for Advancing Translational Sciences (NCATS), 2021).

Molecules are shown by their SMILES. Among all 43,000 compounds or so, about 830 (1.9%) were called active. Roughly 30% stayed inconclusive and do not appear here. The sample as a whole holds a higher share of actives than the screen did. A number with no mark means an inactive call. How the source made its calls: active means clear falling dose curves in both reporters; inconclusive means both reporters move, but less clearly or upward; inactive means either reporter flat; the % is the NLuc reporter signal.
On the % scale 0 is the no-effect control and ±100 the full control effect; potency means the concentration at half of the fitted maximal effect.

This experiment is described as follows: Cell-based coincidence reporter assay to measure PMP22 gene transcription in S16 Pmp22-F2sN cells - Primary screen. Conditions: S16 Pmp22-F2sN Schwann cells (luciferase reporters placed in the Pmp22 gene), FLuc/NLuc coincidence luminescence, 24 h; series mostly up to 57.5 µM; activity change, negative = inhibition: at the top concentration. The text has this: Assay Provider: Jim Inglese Ph.D. National Center for Advancing Translational Science, National Institutes of Health, Rockville, MD CMT is a heterogeneous group of neurological disorders that affect approximately 1 in 2,500 people. In particular, the most common form of CMT, CMT1A is genetically linked to the duplication of the PMP22 gene which leads to Schwann cell overexpression, thus manifesting itself as a typical case of dose-sensitive diseases. To identify small molecule compounds that can mediate the expression of PMP22 we developed a phenotypic assay screening strategy by utilizing genome editing techniques to construct Schwann cell lines containing novel reporter technology to monitor the transcriptional or translational regulation of PMP22. For high sensitivity we use a bioluminescent reporter system embedded in the 3' UTR of the PMP22 gene (S16(c9) Pmp22-F2sN) to identify compounds that inhibit gene expression. […] We can further discriminate the effect of all transcriptionally active molecules on PMP22 translation or stability with an assay that incorporates a short NLuc peptide (HiBiT) at the C-terminus of expressed PMP22 (S16(f8) PMP22-HiBiT) allowing alpha complementation and luminescence detection of membrane-associated PMP22 protein. These assays were screened against the NCATS Sytravon Library Collection. Miniaturization of these assays to 1536-well plate format for quantitative high throughput screening (qHTS) yielded rich data sets immediately from the qHTS assay (S16(c9) Pmp22-F2sN), when compared with data from a cell viability assay (Cell TiterGlo) to identify compounds that decreased the output signals through cellular toxicity to streamline the selection process of actives for subsequent characterization using the HiBiT assay (S16(f8) PMP22-HiBiT).
Cell-based coincidence reporter assay to measure PMP22 gene transcription in S16 Pmp22-F2sN cells PROTOCOL TABLE (format as described by Inglese J, Shamu CE and Guy RK. 2007) SEQUENCE No. (e.g., 1, 2, 3, etc.); […] (e.g., Cells, Incubation, Reagent, etc.); VALUE and DESCRIPTION. 1. Cells. Add 500-1,000 cells in 4 uL in growth media (DMEM High Glucose, No Phenol Red media + 10% heat-inactivated FBS + 1% Pen/Strep supplemented media) per well into Greiner 1536-well white/solid bottom high base, TC-treated plates. 2. Compounds. Library compounds and controls added at 23nL per well, transferred by Pin Tool. 3. Incubation. Incubate plates at 37C, 5% CO2, 95% RH for 24 h. 4. Reagent. Add 3.5uL Nano-Glo Dual-Luciferase Reporter Assay System reagent 1: Lysis and FLuc reagent per well of Greiner 1536-well plates. 5. Incubation. Incubate plates at room temperature for 10 min., protect from light. 6. Detector. FLuc luminescence measured using CCD-based camera (Viewlux). 7. Reagent. Add 3.5uL Nano-Glo Dual-Luciferase Reporter Assay System reagent 2: Stop&Glo reagent per well of Greiner 1536-well plates. 8. Incubation. Incubate plates at room temperature for 10 min., protect from light. 9. Detector. NLuc luminescence measured using CCD-based camera (Viewlux). NOTES (numbers refer to Sequence numbers above; values are from representative experiments) 6. Luminescence Read #1 (FLuc): Clear filter; Exposure = 10 sec, Gain = High, Speed = Slow, Binning = 2X 9. Luminescence Read #2 (NLuc): Clear filter; Exposure = 1 sec, Gain = High, Speed = Slow, Binning = 2X REFERENCES: 1. Inglese J, Shamu CE and Guy RK, Reporting data from high throughput screening of small molecule libraries, Nature Chemical Biology, 2007, 3(8): 438-441. doi.org/10.1038/nchembio0807-438 2. Yasgar A, Shinn P, Jadhav A, Auld DS, Michael S, Zheng W, Austin CP, Inglese J and Simeonov A, Compound Management for Quantitative High-Throughput Screening. J. Assoc. Lab. Auto., 2008, 13: 79-89. doi: 10.1016/j.jala.2007.12.004
Background: A reporter such as luciferase makes a cellular process visible.
Consider `O=C(c1ccc2c(c1)N(Cc1ccc(F)cc1)C(=O)c1ccccc1S2(=O)=O)N1CCN(c2ccccn2)CC1`, for which the Potency is 15.6 µM (active).
On to `CCOC(=O)c1c(NC(=O)c2cc(CC)on2)sc(C(C)=O)c1C`, for which the “activity change, negative = inhibition” value was 10.7%.
Consider `O=C(Cc1ccccc1)Nc1sc2c(c1C(=O)Nc1ccc(Br)cc1)CCC2`, for which the “activity change, negative = inhibition” value is -32.6%.
For `CCN(CC)C(=O)CSc1nc2ccsc2c(=O)n1Cc1ccccc1Cl`, the “activity change, negative = inhibition” value was -22.1%.
For `CCOC(=O)c1c(C)[nH]c(CCC(=O)NCCCN2CCN(c3cccc(Cl)c3)CC2)c1C`, the Potency is 17.9 µM (active).
`O=C(Cn1nc(Cc2cccnc2)c2ccccc2c1=O)N1CCN(c2ccccc2F)CC1`: the “activity change, negative = inhibition” value is -3.71%.
On the same count and under the same terms, the value for `Cc1cccc(NC(=O)CSc2nc(-c3ccco3)cc(C(F)(F)F)n2)c1C` was -2.59%; that for `CCOc1ccc(N(CC)C(=O)c2noc3c2COc2ccc(C)cc2-3)cc1` was -28.9%; that for `Cc1ccc2oc(C(=O)Nc3ccc(S(=O)(=O)N4CCCCCC4)cc3)cc(=O)c2c1` was -11%.
Same read-out and setting: for `COc1cc(OC)c(NC(=O)c2nc(-c3ccncc3)no2)cc1Cl` the value was -11.9%; for `COCC(C)NS(=O)(=O)c1ccc(N2CCCCS2(=O)=O)cc1` (stereo not drawn), -17.4%.
Still for that read-out and setting: for `Cc1ccc(C2C=C(c3ccc(Cl)cc3)Nc3nc(NC(=O)CCC(=O)O)nn32)cc1` (stereo not drawn) the value was -1.58%.
On to `Cc1ccc(Nc2nc3ccccc3nc2-n2nc(C)cc2C)c(Cl)c1`, for which the “activity change, negative = inhibition” value is -3.07%.
The same measure, in the same setting: for `O=C(CCc1nc(CN2CCN(S(=O)(=O)c3ccc(Cl)cc3)CC2)no1)N1CCCCC1` the value was -9.23%; for `O=C(NCCc1ccccc1)c1ccc2c(c1)N(Cc1ccc(F)cc1)C(=O)c1ccccc1S2(=O)=O`, -29%; for `Cc1ccc(Nc2c(-c3ccc(C)s3)nc3ccccn23)cc1`, -18.5%.
On the same count and under the same terms, the value for `O=S(=O)(Nc1ccc2nc(-c3cccc(Cl)c3)oc2c1)c1ccccc1` was -19.7%; that for `COc1ccc(NC(=O)c2oc3ccc(S(=O)(=O)N4CCOCC4)cc3c2C)cc1` was 14.2%; that for `CCCCn1c(=N)c(S(=O)(=O)c2ccccc2)cc2c(=O)n3cccc(C)c3nc21` was -13.2%.
On to `Cc1ccc(NC(=O)c2nc(S(=O)(=O)Cc3cccc(C)c3)ncc2Cl)cc1`, for which the Potency was 4.22 µM (active).
Still for that read-out and setting: the value for `CCOc1ccc(N(Cc2ccccc2)C(=O)c2nc(S(C)(=O)=O)ncc2Cl)cc1` was 1.5 µM (active).
For the molecule `COc1ccccc1-c1cc(C(F)(F)F)nc(S(=O)(=O)CCCC(=O)Nc2cc(C)ccc2O)n1`, the “activity change, negative = inhibition” value is -12.6%.
As for `COc1ccccc1CNC(=O)Cn1nc(C)c2nn(-c3ccc(Cl)cc3)c(C)c2c1=O`, the “activity change, negative = inhibition” value was -3.87%.
On the same count and under the same terms, for `Cc1ccccc1CNC(=O)Cn1c(C)c2cnn(-c3ccccc3)c(=O)c2c1C` the value was -12.3%.
Consider `CC(=O)N1CCCc2cc(S(=O)(=O)N3CCCC(C(=O)N4CCN(c5cccc(Cl)c5)CC4)C3)ccc21` (stereo not drawn), for which the Potency is 10 µM (active).
For `O=C(CCCn1c(=O)c2cccn2c2cccnc21)NCc1ccc(F)cc1`, the Potency is 17.9 µM (active).
With `COC(=O)c1c(NC(=O)CCCOc2ccccc2)sc2c1CCC(C)C2` (stereo not drawn), the “activity change, negative = inhibition” value is 7.02%.
As to `CCc1cnc2c(c1SCC(=O)N1CCC(C)CC1)c(=O)n(C)c(=O)n2C`, the “activity change, negative = inhibition” value is -1.6%.
The same measure, in the same setting: the value for `Cc1cccc(NC(=O)CN(c2ccc(C(C)C)cc2)S(=O)(=O)c2c(C)nn(C)c2C)c1C` was -1.83%; that for `CCc1ccc(S(=O)(=O)n2ccnc2)cc1` was 0.251%; that for `COc1ccc(C)cc1N(C)C(=O)c1c(C)oc2ncnc(N3CCOCC3)c12` was -13.9%.
Regarding `CCCN1C(=O)C(O)(CC(=O)c2ccc(CC)cc2)c2cc(Br)ccc21` (stereo not drawn), the Potency was 12.6 µM (active).
Regarding `O=c1c2cccnc2n(Cc2cccc(F)c2)c(=O)n1Cc1ccccc1Cl`, the “activity change, negative = inhibition” value is 14.6%.
Turning to `Cc1ccccc1NC(=O)CCOc1ccccc1`, the “activity change, negative = inhibition” value was 3.36%.
The same measure, in the same setting: the value for `COc1ccccc1-c1noc(-c2ccc(NCc3ccccc3)c([N+](=O)[O-])c2)n1` was -5.34%.
With `COc1ccc(NC(=O)C2CCN(c3ccc(Sc4ccc(C)cc4)nn3)CC2)c(OC)c1`, the “activity change, negative = inhibition” value is -27.1%.
On the same count and under the same terms, the value for `Cc1nnc(N2CCCC(C(=O)NCCN(C)C)C2)c2nn(-c3ccccc3)c(C)c12` (stereo not drawn) was -57.6%.
Same read-out and setting: for `O=C(CSc1nc(=O)n(Cc2cccnc2)c2c1CCC2)Nc1ccc(F)cc1F` the value was -25.4%; for `CCC(C)c1ccc2oc(-c3ccc(NC(=O)c4cc5ccccc5o4)cc3)nc2c1` (stereo not drawn), -12.1%; for `COc1ccc(-c2nn3c(=O)cc(CN4CCN(C(=O)c5ccc(OC)c(OC)c5)CC4)nc3s2)cc1`, 12.8%.
Same read-out and setting: the value for `O=C(CSc1nccn1Cc1ccc(F)cc1)NCc1ccccc1` was 0.174%; that for `O=C(Cn1ncc2c3ccccc3n(Cc3ccccc3)c2c1=O)NCc1ccccn1` was -17.6%; that for `COc1cccc(C(=O)NC2(C(F)(F)F)C(=O)Nc3c2c(=O)[nH]c(=O)n3-c2ccc(C)cc2)c1` (stereo not drawn) was -20.3%.
As to `COc1ccc(-c2nc(S(=O)(=O)c3ccccc3)c(N3CCCCC3)o2)cc1`, the “activity change, negative = inhibition” value is -26.4%.
Consider `CCOc1ccc(N(CC)C(=O)C2CCN(S(=O)(=O)c3cccc4nonc34)CC2)cc1`, for which the “activity change, negative = inhibition” value is -35.2%.
On the same count and under the same terms, for `COc1ccccc1-c1cc2nc(C)c(CCC(=O)NC3CCCCC3)c(C)n2n1` the value was -2.27%.
Consider `CCOC(=O)c1ccc(NC(=O)CSc2nc3c([nH]c4ccccc43)c(=O)n2C)cc1`, for which the Potency was 14.1 µM (active).
Turning to `Cc1ccccc1CNC(=O)C(=O)NCC(c1cccs1)S(=O)(=O)c1cccs1` (stereo not drawn), the “activity change, negative = inhibition” value was -27.5%.
